From PubChem
OvCa metastasis – Primary qHTS assay for Inhibitors of ovarian cancer metastasis using an organotypic tumor microenvironment (TME) model; SKOV3ip1-GFP adhesion/invasion on 3D omental model, fluorescence; Potency, µM (doses to about 45.8 µM), for inactives: top-dose activity change, negative = inhibition, hits mostly inhibitors; 46,000 tested, 0.1% active; AID 1963576, 2024;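 further: potency means the concentration at half of the fitted maximal effect; plate controls were DMSO wells for no effect and tomatine positive control wells for full effect; nearly all actives have a fitted effect of over 65% in size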
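Adhesion/invasion was scored as fixed GFP-labeled SKOV3ip1 cell counts (488/509 nm), normalized to DMSO and tomatine controls. Cancer cells in serum-free medium, with four compound doses (0.36-46 umol/L), sat 2 hr at RT then 16 hr at 37 C on a 48 hr fibroblast/mesothelial/ECM culture.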
HTT-AS promoter – Primary qHTS for Identification of Small Molecule Activators of Huntingtin-Antisense Promoter Activity. HEK293 HTT-AS promoter firefly luciferase reporter, 24 h; response scale: percent change from vehicle, -100% = no light. Potency, µM (titrated, usually from 57.5 µM), for the others: at the top dose activity change, positive = activation, actives largely listed as activators. 48,000 tested, 0.24% active; further: potency means the concentration at half of the fitted maximal effect; nearly all actives have a fitted effect of over 55% in size
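Luminescence was read after Dual-Glo reagent and a 10 min room-temperature incubation. Values were normalized to vehicle (0% activity) and zero RLU (-100% activity). Reporter HEK293 cells had been exposed to compounds (up to 57.5 uM final) for 24 h.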
GALK inh – qHTS Assay for Inhibitors of Human Galactokinase (GALK): NCGC Sytravon Library Screen | Potency, µM (top dose mostly 57.5 µM), for inactives: at the top dose activity, negative = inhibition, actives largely listed as inhibitors | recombinant GALK, Kinase-Glo ATP luminescence, 1 h | 44,000 tested, under 10 active;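 further: plate controls were full GALK reaction for no effect and reaction lacking GALK for full effect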
Target sequence (P51570 whole entry, looked up): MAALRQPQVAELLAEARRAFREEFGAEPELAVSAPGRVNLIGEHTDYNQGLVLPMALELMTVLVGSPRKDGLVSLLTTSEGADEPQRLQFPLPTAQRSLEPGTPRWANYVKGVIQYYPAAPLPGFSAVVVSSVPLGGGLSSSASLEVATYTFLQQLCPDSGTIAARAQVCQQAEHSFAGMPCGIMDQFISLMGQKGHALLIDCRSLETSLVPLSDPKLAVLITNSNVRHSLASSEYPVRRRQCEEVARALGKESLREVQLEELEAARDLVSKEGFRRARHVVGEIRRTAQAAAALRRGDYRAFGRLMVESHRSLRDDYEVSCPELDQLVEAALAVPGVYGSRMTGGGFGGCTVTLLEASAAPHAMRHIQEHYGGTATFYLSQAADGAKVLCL
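Luminescent ATP-depletion readout (Kinase-Glo Plus, 10 min) after 1 h RT reaction of 5 nM GALK, 35 uM ATP, 100 uM galactose, pH 8.0 HEPES buffer. Decreased kinase activity scored as inhibition.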
NTMT1 inhibitor – Primary qHTS for Inhibitors of N-terminal methyltransferase 1 (NTMT1): MTaseGlo Assay; N-terminal Xaa-Pro-Lys N-methyltransferase 1 (Homo sapiens), Q9BV86; 59,000 tested, 2.5% active; AID 1645870, 2021; NTMT1 MTase-Glo SAH luminescence, purified enzyme; Potency, µM (highest dose often 114 µM), without a hit: at the highest dose activity change, negative = inhibition, most hits filed as inhibitors;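 further: potency means the concentration at half of the fitted maximal effect; plate controls were DMSO vehicle for no effect and no enzyme for full effect; nearly all actives have a fitted effect of over 65% in size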
PTAP-TSG101 blk – qHTS Validation Assay for Inhibitors of HIV-1 Budding by Blocking the Interaction of PTAP/TSG101: Sytravon Library Screen. Fluorescence polarization, FITC-PTAP peptide/Tsg101, 20 min. AID 1347069, 2019. Potency, µM (top dose mostly 115 µM), hits mostly inhibitors. Tumor susceptibility gene 101 protein (Homo sapiens), Q99816. 44,000 tested, under 10 active; further: potency means the concentration at half of the fitted maximal effect; 0% is about no effect
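FITC-labeled PTAP peptide (50 nM final) binding to Tsg101 binding domain (10 uM final) read by fluorescence polarization after 20 min at r.t. in HEPES pH 7.5 buffer. Actives by CRC class, <25 µM.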
HTT prom inh – Primary qHTS for Identification of Small Molecule Inhibitors of Huntingtin Promoter Activity. Potency, µM (doses to about 57.5 µM), inactives show at the highest dose activity change, negative = inhibition, most hits filed as inhibitors. 48,000 tested, 0.93% active. HEK293 HTT promoter firefly luciferase reporter, 24 h; further: potency means the concentration at half of the fitted maximal effect; nearly all actives have a fitted effect of over 50% in size
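HEK293 luciferase promoter-reporter cells (2,500/well) plated 24 h, then compounds added at up to 57.5 uM final for 24 h at 37 °C. Firefly luminescence by Dual-Glo, normalized to vehicle (0%) and zero RLU (-100%).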
Numbers without * were called inactive; i = inactive; ? = inconclusive; . = no result given; ! = a repeat was not active; [ ] = dose if it differs, or a comment. An excerpt weighted towards active compounds, which were near 2.5% of everything screened. The call rests on the fitted dose curve; in most records, active means well fitted curve in the direction sought with a large enough effect; inconclusive means small, poorly fitted or top-dose-only effect, or another doubt; inactive means no such curve, though single readings can be large; an effect the other way counts as inactive or inconclusive.

SMILES | OvCa metastasis | HTT-AS promoter | GALK inh | NTMT1 inhibitor | PTAP-TSG101 blk | HTT prom inh
COc1cc2ncnc(Nc3cccc(O)c3)c2cc1OC | . | . | . | -10%[57.5 µM] | . | .
O=C(Nc1cccc(Cl)c1)C(Cc1ccccc1)n1cccc1 (configuration not stated) | -5% | -26% | -3% | 7% | i | -20%
Cc1cccc(NC(=O)c2oc3c(c2C)-c2[nH]ncc2CC3)c1C | 0% | ? | -1% | -1% | i | 37%
Cc1ccc(Cl)cc1NC(=O)C(=O)NCCc1sc(-c2ccc(F)cc2)nc1C | -1% | -5% | -4% | 3% | i | -16%
CCCCNC(=O)c1nn(C)c2c1CSc1ccccc1-2 | -5% | 19% | 0% | 79µM* | i | 8%
COc1ccc(NC(=O)c2nc(S(=O)(=O)Cc3ccc(C)cc3)ncc2Cl)cc1 | ? | -29% | -3% | 3% | i | 24%
COc1cccc(NC(=O)CN(CCc2ccccc2)S(=O)(=O)c2ccc(Cl)cc2)c1 | -7% | -15% | -2% | 2.5µM* | i | -18%
COc1cc([C@@H]2c3cc4c(cc3[C@@H](O[C@@H]3O[C@@H]5CO[C@@H](c6cccs6)O[C@H]5[C@H](O)[C@H]3O)[C@H]3COC(=O)[C@H]23)OCO4)cc(OC)c1O | . | . | . | -10% | . | .
Cc1ccc2nc(-c3cc(NC(=O)COc4ccc(C)c(C)c4)ccc3Cl)oc2c1 | -21% | 2.5µM* | 0% | -1% | i | 7%
COc1cc2nc(N3CCCCC3)nc(NC3CCN(Cc4ccccc4)CC3)c2cc1OC | . | . | . | 45µM* | . | .
COc1ccccc1C(=O)N1c2ccccc2C(C)(c2ccc(Cl)cc2)CC1(C)C (configuration not stated) | ? | -50% | -5% | -1% | i | 25µM*
COc1cc(OC)c(NC(=O)NCc2cccn2Cc2ccccc2)cc1Cl | 7% | -11% | 1% | 0% | i | 4%
CC(C)CCC[C@@H](C)[C@H]1CC[C@H]2[C@@H]3CC=C4C[C@@H](OC(=O)NCCN(C)C)CC[C@]4(C)[C@H]3CC[C@]12C | . | . | . | 22µM* | . | .
Cc1ccc(OCCn2c(CCNC(=O)Cc3ccccc3)nc3ccccc32)cc1 | . | . | . | -26%[57.5 µM] | . | .
O=C(Nc1ccc(F)cc1)c1ccc(Cn2nc(N3CCN(c4ccccc4)CC3)ccc2=O)o1 | i | -42% | 0% | -6% | i | 14µM*
COc1ccccc1Nc1nc(-c2ccccc2F)nc2ccccc12 | 0% | -31% | 0% | 2% | i | ?
CO[C@H]1C=C2C(CC[C@H](O[C@@H]3O[C@H](CO)[C@@H](O)[C@@H](O)[C@H]3O)C2(C)C)[C@]2(C)CC[C@]3(C)C([C@H](C)C(O)C(C=C(C)C)O[C@@H]4O[C@H](CO)[C@@H](O)[C@@H](O)[C@H]4O)CC[C@@]3(C)C12 (some centres not stated) | . | . | . | 9%[12.6 µM] | . | .
Cc1cc(C)cc(NC(=O)c2cc(S(=O)(=O)N3CCC(C)CC3)cn2C)c1 | -19% | -26% | -1% | 89µM* | i | -20%
CN(C)CC(=O)Nc1ccc2[nH]c(=O)c3ccccc3c2c1 | . | . | . | -1%[57.5 µM] | . | .
CC(C)CCNC(=O)C1CCN(C(=O)c2cc3sccc3n2Cc2ccc(Cl)cc2)CC1 | 4% | -62% | 4% | 3% | i | 25µM*
O=S(=O)(c1cccc(Cl)c1)n1c(/C=C/c2ccccc2Cl)nc2ccccc21 | -14% | ? | 10% | 6.3µM* | i | -46%
CC1=C(C(=O)OC2CCCCCC2)C(c2ccccc2Cl)CC(=O)N1 (configuration not stated) | 1% | -33% | -10% | -9% | i | ?
